{"source": "PubChem BioAssay (Tox21)", "note": "Results filed as inconclusive are left out. Unmarked numbers belong to inactive results. The call rests on the fitted dose curve; in most records, active means well fitted activation curve with a large enough effect in the repeat runs; inconclusive means weak or mixed curves; inactive means flat fitted curve, though single readings scatter. On the % scale 0 is the no-effect control and ±100 the full control effect.", "data": [{"assay": "A CellTox Green Cytotoxicity Assay to monitor cytotoxicity in HEK293 cells - 8 hour (AID 1224884); further: nearly all actives have a fitted effect of over 35% in size", "details": "CellTox Green fluorescence; series mostly up to 76.8 µM; cytotoxicity increase: at the top concentration", "procedure,_shortened": "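HEK293 cells, 600/well, were preincubated 5 hours and then exposed to compounds at 37 C for up to 40 hours. A cell-impermeant cyanine dye staining dead-cell DNA was read by fluorescence at 0, 8, 16, 24, 32 and 40 h time points.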", "values": [{"compound": "C=CC(=O)OCCCCCCCCCC", "cytotoxicity increase": "-7.72%"}, {"compound": "O=C(O)c1ccc2c(c1)nc(C(=O)NC1CCN(C3CC3)CC1)n2Cc1cc(-c2ccc(Cl)s2)on1", "cytotoxicity increase": "-5.24% [at 15.8 µM]"}, {"compound": "CC(COc1ccccc1)NC(C)C(O)c1ccc(O)cc1", "note": "(stereo not drawn)", "cytotoxicity increase": "-2.48% [at 35.3 µM]"}, {"compound": "Clc1nc2ccccc2nc1Cl", "cytotoxicity increase": "14.8%"}, {"compound": "CCCCCCCCCCCC(=O)OCC", "cytotoxicity increase": "-9.06%"}, {"compound": "Cc1c(-c2cccnc2)c2ccccc2n1CCCCC(=O)O", "cytotoxicity increase": "-10.6%"}, {"compound": "O=[N+]([O-])c1cccc(I)c1", "cytotoxicity increase": "3.94%"}, {"compound": "O=C(O)c1c2ccccc2cc2ccccc12", "cytotoxicity increase": "-2%"}, {"compound": "O=C(O)c1cccnc1Nc1cccc(C(F)(F)F)c1", "cytotoxicity increase": "-5.59% [at 35.3 µM]"}, {"compound": "Cc1ccc2ccccc2c1[N+](=O)[O-]", "cytotoxicity increase": "4.2%"}, {"compound": "O=c1c2ccccc2oc2ccccc12", "cytotoxicity increase": "-3.77%"}, {"compound": "CC(=O)c1ccc(Cl)c(Cl)c1Cl", "cytotoxicity increase": "11.2%"}, {"compound": "CCc1cnc(C(=O)O)c(C(=O)O)c1", "cytotoxicity increase": "-5.23%"}, {"compound": "C=CC(O)CCCCC", "note": "(stereo not drawn)", "cytotoxicity increase": "18.7%"}, {"compound": "COc1cccc([C@H](O)C2CCN(CCc3ccc(F)cc3)CC2)c1OC", "cytotoxicity increase": "-8.61%"}, {"compound": "Cc1nc2sccn2c(=O)c1CCN1CCC(=C(c2ccc(F)cc2)c2ccc(F)cc2)CC1", "cytotoxicity increase": "0.0401% [at 35.3 µM]"}, {"compound": "C=C(C)C(=O)OCCCCCCCCCCOC(=O)C(=C)C", "cytotoxicity increase": "6.53%"}, {"compound": "C=CC(=O)NC(C)(C)C", "cytotoxicity increase": "-12.3%"}, {"compound": "Sc1nc(S)nc(S)n1", "cytotoxicity increase": "-4.65% [at 35.3 µM]"}, {"compound": "CCCc1ccc(OC)cc1", "cytotoxicity increase": "-0.162%"}, {"compound": "C(/C=C/C=C/Nc1ccccc1)=Nc1ccccc1", "cytotoxicity increase": "13.3%"}, {"compound": "OCC(O)c1ccccc1", "note": "(stereo not drawn)", "cytotoxicity increase": "27.4%"}, {"compound": "CO[C@@H]1[C@@H](O[C@@H]2O[C@H](C)[C@@H](O[C@H]3C[C@@](C)(O)[C@@H](O)[C@H](C)O3)[C@H](N(C)C)[C@H]2O)[C@@H](CC=O)C[C@@H](C)[C@@H](O[C@@H]2CC[C@H](N(C)C)[C@@H](C)O2)/C=C/C=C/C[C@@H](C)OC(=O)C[C@H]1OC(C)=O", "cytotoxicity increase": "5.32% [at 35.3 µM]"}]}]}
